Hit rate of the full screen: of about 340,000 compounds, about 1,700 (0.5%) were called active. No stated cut-off is given here; in the data, active means inhibition above about 40%; inactive means the rest. The list comes from a sample in which actives are over-represented; it also holds similar structures and randomly drawn compounds.
What follows are compounds tested against Cysteine protease ATG4B (Homo sapiens) (UniProt Q9Y4P1) (assay: blockers of ATG4B cysteine protease activity – biochemical, fluorescence, uHTS, primary screen (AID 504462)). Settings: ATG4B cleavage of LC3-PLA2, NBD-HPC fluorescence, 1 h; at 8.33 µM; stronger effect = higher value.
Chain of Cysteine protease ATG4B (Homo sapiens) (Q9Y4P1 whole entry, looked up): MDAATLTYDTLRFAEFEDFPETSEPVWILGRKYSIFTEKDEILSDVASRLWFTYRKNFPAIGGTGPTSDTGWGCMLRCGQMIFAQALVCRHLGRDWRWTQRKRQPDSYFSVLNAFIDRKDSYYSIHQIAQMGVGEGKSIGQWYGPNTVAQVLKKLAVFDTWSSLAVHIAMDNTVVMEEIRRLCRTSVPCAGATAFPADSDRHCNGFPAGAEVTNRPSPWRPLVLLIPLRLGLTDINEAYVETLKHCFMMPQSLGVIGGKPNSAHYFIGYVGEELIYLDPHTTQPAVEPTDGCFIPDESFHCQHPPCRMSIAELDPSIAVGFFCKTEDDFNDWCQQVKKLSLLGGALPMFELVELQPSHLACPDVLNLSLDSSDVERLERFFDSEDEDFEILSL

Row | Structure (SMILES) | inhibition
1 | N#Cc1ccc(Oc2cc(C(F)(F)F)nc(-c3ccccn3)n2)cc1 | -10.2% (inactive)
2 | COc1cccc(NC(=O)NCc2ccc(F)cc2)c1 | 46.2% (active)
3 | Cc1ccc(CSc2nc(-c3ccccc3)c(C#N)c(=O)[nH]2)cc1 | 49.2% (active)
4 | Cc1ccccc1CCNC(=O)C1CCC(=O)N(Cc2ccc(Cl)cc2)C1 (stereo not given) | 0.05% (inactive)
5 | COc1ccccc1Oc1ccc(N/C=C2/CCCC2=O)cc1 | 1.94% (inactive)
6 | COc1ccc(NC(=O)CSc2nnc(Cc3ccccc3)c(=O)n2N)cc1 | -4.35% (inactive)
7 | COc1cccc(NC(=O)C/C(C)=N/NC(=O)C2CCCCC2)c1 | 1.29% (inactive)
8 | CN(CC(=O)NCc1ccc(Cl)cc1)S(=O)(=O)c1cccs1 | -5.56% (inactive)
9 | O=C(Nc1ccccc1Cc1ccccc1)c1ccc2c(c1)SC1=NS(=O)(=O)CCN12 | -8.36% (inactive)
10 | Cc1onc(C(=O)NCc2ccc(F)cc2)c1[N+](=O)[O-] | 1.98% (inactive)
11 | CN(C)C(=O)c1ccc(NC(=O)COC(=O)c2cc3c(s2)CCCCC3)cc1 | -5.46% (inactive)
12 | N#CCN(C(=O)COC(=O)C1CC2CCCC(C1)C2=O)c1ccccc1 (stereo not given) | 1.42% (inactive)
13 | CC(C(=O)NCCc1ccc(S(N)(=O)=O)cc1)N1C(=O)CC(C)(C)Sc2ccccc21 (stereo not given) | 1.71% (inactive)
14 | O=C(CSc1ncnc2c1oc1ccccc12)NC1CCCC1 | -1.46% (inactive)
15 | Cn1cc[n+](C)c1COc1ccc(C=O)cc1 | 6.27% (inactive)
16 | COc1ccc(-n2cnnc2SCC(=O)Nc2cccc([N+](=O)[O-])c2)cc1 | -7.34% (inactive)
17 | Cc1ccc(-c2csc(-c3c[nH]c4ccccc34)n2)cc1 | 4.81% (inactive)
18 | COc1cc(C)c(S(=O)(=O)N2CCOCC2)c(C)c1C | -9.43% (inactive)
19 | O=C(CSc1nc(-c2ccccc2)cs1)Nc1cccc([N+](=O)[O-])c1 | 41.4% (active)
20 | Nc1c(Cl)cc(S(N)(=O)=O)cc1S(N)(=O)=O | 3.68% (inactive)
21 | CCCc1nc2sc3c(c2c(=O)n1NC(=O)CCCl)CCCC3 | 10.3% (inactive)
22 | O=C(CSc1nc2ccccc2[nH]1)N/N=C/C=C\c1ccccc1[N+](=O)[O-] | 7.51% (inactive)
23 | CCC[C@@H]1C[C@@]1(CCC)[C@@H](NC(=O)c1ccccc1)c1ccc(C(=O)OC)cc1 | -5.7% (inactive)

Row | Structure (SMILES) | inhibition
24 | Cc1cc(C(=O)N/N=C/c2ccc(O)c([N+](=O)[O-])c2)c(C)n1-c1ccc(F)cc1 | 23.4% (inactive)
25 | Cc1nn(Cc2ccccc2Cl)c(C)c1NC(=O)Cn1nc([N+](=O)[O-])c(Cl)c1C | -0.32% (inactive)
26 | COc1cccc(-c2coc3cc4oc(=O)c(CC(=O)O)c(C)c4cc23)c1 | 2.29% (inactive)
27 | CC1(OC(=O)C2CCCC2)C(=O)C=C2C=C(c3ccc(C#N)cc3)OC=C2C1=O (stereo not given) | 45.7% (active)
28 | O=c1c2sccc2nc(SCc2cc(=O)n3ccccc3n2)n1-c1ccc(Br)cc1 | 47.5% (active)
29 | COc1ccc(C)cc1S(=O)(=O)N(CC(=O)Nc1cccc([N+](=O)[O-])c1)c1ccc(C)cc1 | 88.8% (active)
30 | CC(=O)NC(NC(=S)Nc1c(C)n(C)n(-c2ccccc2)c1=O)C(Cl)(Cl)Cl (stereo not given) | -9.32% (inactive)
31 | CC1=C/C(=N\S(=O)(=O)c2ccccc2)C(C(C)C)=CC1=O | 66% (active)
32 | C#CCOCCOCCOCCNc1nc(N2CCN(C(=O)Cn3cc(CCO)nn3)CC2)nc(N2CCN(C(=O)Cn3cc(CCCN=C(N)N)nn3)CC2)n1 | -2.83% (inactive)
33 | COc1ccc(S(=O)(=O)Nc2cc(C)on2)cc1NC(C)=O | -6.89% (inactive)
34 | COc1ccc(C(=O)NC(C)Cn2nc(C)cc2C)cc1OC1CCN(C(C)=O)CC1 (stereo not given) | 3.85% (inactive)
35 | CCn1c2c(c3ccc(OC)cc31)CCCC2=O | -3.83% (inactive)
36 | CCN1CCCC1CNC(=O)Cn1cnc2ccc(S(=O)(=O)N3CCC(C)CC3)cc2c1=O (stereo not given) | -2.67% (inactive)
37 | C/C=N/NC(=O)CCCC(=O)N/N=C/C | -3.09% (inactive)
38 | Cc1c(Cl)cccc1NC(=O)NCCCN1CCCC1=O | 2.74% (inactive)
39 | COc1ccc(-c2[nH]nc3c2C(c2ccncc2)C(C#N)=C(N)O3)cc1 (stereo not given) | -11% (inactive)
40 | O=C1c2ccccc2C(=O)N1Cc1cc(-c2ccccc2Cl)no1 | 56.3% (active)
41 | CCc1nc(N2CCN(C(C)=O)CC2)c2c3c(sc2n1)CCCC3 | 45.4% (active)
42 | CCNC(=S)Nc1cccc(Cl)c1C | -7.76% (inactive)
43 | O=C(N[C@@H](Cc1c[nH]c2ccccc12)C(=O)O)OCC1c2ccccc2-c2ccccc21 | 61.3% (active)
44 | Cc1cccc(OCCC(=O)OCc2csc(CC(=O)Nc3ccccc3C)n2)c1 | -6.31% (inactive)
45 | CCc1ccc(C(CNc2nc(C(F)(F)F)nc3ccccc23)N(C)C)cc1 (stereo not given) | 19.9% (inactive)
46 | O=C(O)C1C2C=CC(C2)C1C(=O)NCc1ccccc1 (stereo not given) | 1.32% (inactive)

Row | Structure (SMILES) | inhibition
47 | Cc1cnc(C(=O)N2CCCC(N3CCN(c4ccccc4F)CC3)C2)cn1 (stereo not given) | 8.65% (inactive)
48 | C#CCOCCOCCOCCNc1nc(N2CCN(C(=O)[C@H](CCCN=C(N)N)n3cc(C(N)[C@@H](C)CC)nn3)CC2)nc(N2CCN(C(=O)[C@H](CO)n3cc([C@@H](N)C(C)C)nn3)CC2)n1 (stereo not given in full) | -2.36% (inactive)
49 | Cc1ccc(NC(=S)NCCc2ccc(Cl)cc2)c(C)c1 | 5.82% (inactive)
50 | COc1ccc(/C=C2\N=C3CCCN3C2=O)cc1 | 0.67% (inactive)
51 | CN1C(=O)[C@H]2[C@@H](C3CC3)N3C(=O)CN(Cc4ccccc4)C(=O)[C@@]3(C)[C@H]2C1=O | 0.76% (inactive)
52 | COc1ccc(CNC(=O)CCCn2nc(C)c([N+](=O)[O-])c2C)cc1 | 4.24% (inactive)
53 | COc1ccc(/C=C2/SC(=O)N(CCCCCC(=O)Nc3ccccc3C(=O)O)C2=S)cc1 | 55.6% (active)
54 | CCOC(=O)C(C)Sc1nc2ccccc2c(=O)n1CC1CCCCC1 (stereo not given) | 41.4% (active)
55 | Cc1cccc(C)c1N1C(=O)CN(Cc2ccccc2)C1=S | 82.4% (active)
56 | O=C(COC(=O)c1ccc2c(c1)OCCO2)NCc1ccccc1Cl | 22.8% (inactive)
57 | CCCCCc1c(C)nc(N2CCN(Cc3ccc4c(c3)OCO4)CC2)[nH]c1=O | -0.63% (inactive)
58 | O=C(C(=O)N1CCc2ccccc2C1)c1c[nH]c2ccccc12 | 67% (active)
59 | Cc1c(Cl)cccc1NC(=O)CC1SC(=NCC2CCCO2)NC1=O (stereo not given) | 1.67% (inactive)
60 | COc1ccc2c(c1)C(c1cccs1)=NNC(c1cccnc1)=N2 | 0.69% (inactive)
61 | FC(F)(F)c1cccc(NC(=S)Nc2cccc(Cl)c2)c1 | 44.3% (active)
62 | CNS(=O)(=O)c1cccc(C(=O)NC2CCCc3ccccc32)c1 (stereo not given) | 5.31% (inactive)
63 | Cn1nc(C(C)(C)C)c(NC(=O)c2sccc2Cl)c1C(C)(C)C | 8.72% (inactive)
64 | CCCCN(C1CCS(=O)(=O)C1)S(=O)(=O)c1ccc(C(C)C)cc1 (stereo not given) | 6.86% (inactive)
65 | CS(=O)(=O)N(Cc1ccccc1Cl)c1ccc(C(=O)NCc2cccnc2)cc1 | -9.46% (inactive)
66 | CC(C)CCNC(=O)Cn1c(=O)oc2cc(S(=O)(=O)N3CC(C)CC(C)C3)ccc21 (stereo not given) | -3.27% (inactive)
67 | CCOC(=O)c1ccc(-n2c(CCC(=O)O)ccc2-c2ccccc2)cc1 | 9.28% (inactive)
68 | CCOC(=O)C1=C(C)N(C[C@@H]2CC[C@@H](Cc3ccc(-c4ccccc4)cc3)O2)C(=O)NC1c1ccc([N+](=O)[O-])cc1 (stereo not given in full) | 1.26% (inactive)
69 | CN(c1ccccc1)S(=O)(=O)c1cccc(NC(=O)Cc2ccc(Cl)cc2)c1 | -14.9% (inactive)

Row | Structure (SMILES) | inhibition
70 | Cc1c([N+](=O)[O-])c(N)nn1C | -3.74% (inactive)
71 | Cc1ccc(C(=O)OC2=CC(=O)CC(C)(C)C2)cc1 | -11.7% (inactive)
72 | O=C(c1ccc(Cl)c([N+](=O)[O-])c1)N1CCN(c2ccccc2)CC1 | -2.12% (inactive)
73 | COc1ccc(OCCNC(=O)c2cc(C3CC3)nc3c2cnn3C(C)C)cc1 | -0.45% (inactive)
74 | COc1cc(OC)cc(C(=O)Nc2ccc(-c3nc4ccccc4o3)c(O)c2)c1 | 1% (inactive)
75 | CCCc1nc2c(c(=O)c3ccccc3n2C)c(=O)n1C1CCCCCC1 | 41.3% (active)
76 | O=C(c1cccs1)N1CCN(Cc2ccc3c(c2)OCO3)CC1 | -7.13% (inactive)
77 | CCC(C)(C)n1nnnc1C(c1cccs1)N1CCN(c2nc3ccccc3s2)CC1 (stereo not given) | 1.17% (inactive)
78 | CC1CN(Cc2ccccc2)C(=S)NC1=O (stereo not given) | -11% (inactive)
79 | COC(=O)c1c(NC(=O)c2c(Cl)cnn2C)sc(C)c1C | -7.14% (inactive)
80 | O=C(CCc1ccccc1)Nc1ccc(NC(=O)C2CC2)nc1 | -15.9% (inactive)
81 | COc1ccccc1CCNC(=O)CSc1nnc2ccc(-c3cccnc3)nn12 | 0.74% (inactive)
82 | O=C(c1cnn(-c2ccc(Cl)cc2)c1)c1ccccc1O | 14.8% (inactive)
83 | Cc1ccc(CCC(=O)Nc2ncc(Cc3cc(Cl)ccc3Cl)s2)o1 | 0.02% (inactive)
84 | COc1ccc(CNC(=O)C2CCN(S(=O)(=O)c3ccc(SC)cc3)CC2)cc1 | -7.7% (inactive)
85 | c1ccc(C2=Nc3cccc4cccc(c34)N2)cc1 | 56.3% (active)
86 | Cc1ccc(Sc2cc(C(=O)c3ccccc3C(=O)O)ccc2[N+](=O)[O-])cc1 | -10.7% (inactive)
87 | CSCCC(NS(=O)(=O)c1ccc2c(c1)oc(=O)n2C)C(=O)NCc1ccccc1 (stereo not given) | -9.32% (inactive)
88 | CC12c3ccccc3C(c3ccccc31)C1C(=O)N(Cc3cccnc3)C(=O)C12 (stereo not given) | -4.51% (inactive)
89 | Cc1cccc(C)c1-n1c(C)cc(/C=C2\C(=O)NN(c3ccccc3)C2=O)c1C | 50.9% (active)
90 | Cc1cccc(CC(=O)Nc2c3c(nn2-c2cccc(Cl)c2)CS(=O)C3)c1 (stereo not given) | -6.51% (inactive)
